Source: PubChem BioAssay (NCATS)
Results filed as inconclusive are left out. Active and inactive are the calls of the source. The call rests on the fitted dose curve; in most records, active means well fitted curve in the direction sought with a large enough effect; inconclusive means small, poorly fitted or top-dose-only effect, or another doubt; inactive means no such curve, though single readings can be large; an effect the other way counts as inactive or inconclusive.

Experiments:
[1] = molecular target: Glutathione peroxidase 1 (Homo sapiens) (UniProt P07203); assay: Primary qHTS Assay for Inhibitors of Recombinant Selenoprotein Glutathione Peroxidase 1 (GPX1) (AID 1845191); further: nearly all actives have a fitted effect of over 65% in size; on activity, negative = inhibition: on the % scale 0 is the no-effect control and ±100 the full control effect
Glutathione peroxidase 1 (Homo sapiens), sequence (P07203 whole entry, looked up): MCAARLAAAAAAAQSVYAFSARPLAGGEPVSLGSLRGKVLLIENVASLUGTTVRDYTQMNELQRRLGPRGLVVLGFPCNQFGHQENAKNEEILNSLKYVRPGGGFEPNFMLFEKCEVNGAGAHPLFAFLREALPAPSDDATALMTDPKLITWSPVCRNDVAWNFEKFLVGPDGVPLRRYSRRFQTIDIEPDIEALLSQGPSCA
Summary of the method: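 NADPH consumption tracked by fluorescence at 340/450 nm between t=0 and t=15 min, room temperature. Final mix: 10 nM GPX1, 100 nM glutathione reductase, 1 mM GSH, 0.5 mM NADPH, 0.5 mM cumene hydroperoxide, 0.01% BSA; 30 min compound–enzyme preincubation.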

[2] = molecular target: Phospholipid hydroperoxide glutathione peroxidase GPX4 (Homo sapiens) (UniProt P36969); assay: Primary qHTS Assay for Inhibitors of Recombinant Selenoprotein Glutathione Peroxidase 4 (GPX4) (AID 1845192); further: nearly all actives have a fitted effect of over 65% in size; on activity change, negative = inhibition: series mostly up to about 50 µM; on the % scale 0 is the no-effect control and ±100 the full control effect
Phospholipid hydroperoxide glutathione peroxidase GPX4 (Homo sapiens), sequence (P36969 whole entry, looked up): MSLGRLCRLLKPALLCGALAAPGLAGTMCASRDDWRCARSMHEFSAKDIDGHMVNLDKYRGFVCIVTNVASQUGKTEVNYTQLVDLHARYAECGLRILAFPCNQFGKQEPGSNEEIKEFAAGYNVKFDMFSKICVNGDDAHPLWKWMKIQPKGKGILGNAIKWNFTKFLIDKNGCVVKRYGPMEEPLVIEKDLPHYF
Summary of the method: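 NADPH consumption followed by fluorescence at 340/450 nm, t=0 and after 15 min at room temperature. Reaction started with cumene hydroperoxide (0.5 mM final) after 30 min compound–GPX4 preincubation; final 200 nM GPX4, 100 nM GR, 1 mM GSH, 0.5 mM NADPH.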

[3] = molecular target: Luciferin 4-monooxygenase (Photinus pyralis) (UniProt P08659); assay: Primary firefly luciferase (FLuc) qHTS assay for identification of artifact compounds. (AID 1845220); further: nearly all actives have a fitted effect of over 60% in size;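 on activity change, negative = inhibition: series mostly up to about 54 µM; plate controls were DMSO vehicle for no effect and no enzyme for full effect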
Summary of the method: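 Cell-free, 1536-well qHTS. Buffer pH 7.6 with 0.01% Tween-20 and 0.05% BSA; 10 uM D-luciferin, 10 uM ATP; 10 nM P. pyralis luciferase; luminescence after 5 min.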

[4] = Primary fluorescence-based thiol-reactive (MSTI) qHTS assay for identification of artifact compounds. (AID 1845221); further: nearly all actives have a fitted effect of over 65% in size; further: potency means the concentration at half of the fitted maximal effect;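 on activity change, negative = thiol reactive: series mostly up to about 54 µM; thiol-reactive compounds lower the probe fluorescence signal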
Summary of the method: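 Probe: MSTI 4 uM, PBS pH 7.4, 2% DMSO. Incubation 1 h, RT, light-protected. Readout fluorescence 525/598 nm.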

[5] = system: Nanoluciferase (engineered Oplophorus gracilirostris luciferase); assay: Primary Nanoluciferase (NLuc) qHTS assay for identification of artifact compounds. (AID 1845222);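 further: series mostly up to about 54 µM; 0% = DMSO and -100% = no enzyme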
Summary of the method: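 Compounds are pinned into diluted (1:55) conditioned medium of NLuc-expressing S16 cells and held 15 min at room temperature protected from light. Nano-Glo substrate follows, and luminescence is read 5 min later.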

C=C(C)C(C)C1OC23CC4(CO2)C(CCC2C5(C)CCC(OC6OCC(O)C(OC7OC(CO)C(O)C(OC8OCC(O)C(O)C8O)C7O)C6OC6OC(CO)C(O)C6O)C(C)(C)C5CCC24C)C3C(C)(O)C1OC(C)=O (stereo not given)
inactive: Potency [1] | Potency [2] | outcome [3] inactive [at 11.6 µM] | activity change, negative = thiol reactive [4] 644% [at 11.5 µM] | activity, negative = inhibition [5] 3.65% [at 11.6 µM]

CC(=O)C1CCC2(C)C3=C(CCC12C)C1(C)CCC(=O)C(C)(C)C1CC3 (stereo not given)
inactive: Potency [1] | Potency [2] | Potency [3] | Potency [4] | Potency [5]

CO[C@@H](Cc1ccc(OCCc2nc(-c3ccccc3)oc2C)c2ccsc12)C(=O)O
inactive: Potency [1] | Potency [2] | Potency [3] | Potency [4] | Potency [5]

OCc1ccccc1O[C@@H]1O[C@H](CO)[C@@H](O)[C@H](O)[C@H]1O
active: Potency [4] 23.8 µM
inactive: Potency [1] | Potency [2] | Potency [3] | Potency [5]

COc1cc(/C=C/c2cc(O)cc(O[C@@H]3O[C@H](CO)[C@@H](O)[C@H](O)[C@H]3O)c2)ccc1O
inactive: Potency [1] | Potency [2] | Potency [3] | Potency [4] | Potency [5]

C[C@@H]1CC[C@]2(C(=O)O)CC[C@]3(C(=O)O)C(=CCC4[C@@]5(C)CC[C@H](O[C@@H]6O[C@@H](C)[C@H](O[C@@H]7O[C@H](CO)[C@@H](O)[C@H](O)[C@H]7O)[C@@H](O)[C@H]6O)C(C)(C)C5CC[C@]43C)C2[C@H]1C (stereo not given in full)
inactive: Potency [1] | Potency [2] | Potency [3] | Potency [4] | Potency [5]

O=C(c1ccc(F)cc1)C1CCN(CCn2c(=O)nc3n(c2=O)CCCC3)CC1
inactive: Potency [1] | Potency [2] | Potency [3] | Potency [4] | Potency [5]

C=CC(C)(C)O[C@@H]1O[C@H](CO[C@@H]2OC[C@](O)(CO)[C@H]2O)[C@@H](O)[C@H](O)[C@H]1O
inactive: Potency [1] | Potency [2] | Potency [3] | Potency [4] | Potency [5]

C=C1CC[C@H]2[C@@H](/C=C(\C)C(=O)[C@@]3(OC(C)=O)C[C@H](C)[C@H](OC(C)=O)[C@@H]3[C@H]1OC(C)=O)C2(C)C
inactive: Potency [1] | Potency [2] | Potency [3] | Potency [4] | Potency [5]

CC1=CC[C@]2(C(=O)O[C@@H]3O[C@H](CO[C@@H]4O[C@H](CO)[C@@H](O[C@@H]5O[C@@H](C)[C@H](O)[C@@H](O)[C@H]5O)[C@H](O)[C@H]4O)[C@@H](O)[C@H](O)[C@H]3O)CC[C@]3(C)C(CCC4[C@@]5(C)C[C@@H](O)[C@H](O)[C@@](C)(CO)C5CC[C@]43C)C2C1C (stereo not given in full)
inactive: Potency [1] | Potency [2] | activity change, negative = inhibition [3] 0.527% [at 11.6 µM] | activity change, negative = thiol reactive [4] 137% [at 11.5 µM] | activity, negative = inhibition [5] 3.97% [at 11.6 µM]

CC(C)(O)CNc1nc(Nc2ccnc(C(F)(F)F)c2)nc(-c2cccc(C(F)(F)F)n2)n1
inactive: Potency [1] | Potency [2] | Potency [3] | Potency [4] | Potency [5]

Cc1onc(-c2ccccc2)c1C(=O)N[C@@H]1C(=O)N2[C@@H]1SC(C)(C)[C@@H]2C(=O)O
inactive: Potency [1] | Potency [2] | Potency [3] | Potency [4] | Potency [5]

CCn1c2ccccc2c2cc(CNC)ccc21
inactive: Potency [1] | Potency [2] | Potency [3] | Potency [4] | Potency [5]

CCC1CC2C(C)=CC3CCCCC3C2(C)C2(OC(=O)C(C)(O)OC2=O)O1 (stereo not given)
inactive: Potency [1] | Potency [2] | Potency [3] | Potency [4] | Potency [5]

C=C[C@H]1[C@H](O[C@@H]2O[C@H](CO[C@@H]3OC[C@](O)(CO)[C@H]3O)[C@@H](O)[C@H](O)[C@H]2O)OC=C2C(=O)OCC[C@H]21
inactive: Potency [1] | Potency [2] | Potency [3] | Potency [4] | Potency [5]

C[C@@H]1CC[C@]2(C(=O)O)CC[C@]3(C)C(=CCC4[C@]5(C)C(CC[C@]43C)C(C)(C)[C@@H](O)[C@H](O)[C@@H]5O)C2[C@]1(C)O (stereo not given in full)
inactive: Potency [1] | Potency [2] | Potency [3] | Potency [4] | Potency [5]

CCS(=O)(=O)N1CCC([C@@H](C)n2c(C)c(C(=O)NCc3c(OC)cc(C)[nH]c3=O)c3ccccc32)CC1
inactive: Potency [1] | Potency [2] | Potency [3] | Potency [4] | Potency [5]

CC1CCC2C(C)(C)CC(C)(CO)C2(O)C1C(=O)O (stereo not given)
inactive: Potency [1] | Potency [2] | Potency [3] | Potency [4] | Potency [5]

CC1CC(O)C2(C)C(C(=O)O)=CCCC2C1(C)CCc1ccoc1 (stereo not given)
inactive: Potency [1] | Potency [2] | Potency [3] | Potency [4] | Potency [5]

C[C@@H]1O[C@@H](O[C@@H]2[C@@H](O)[C@H](O[C@@H]3[C@@H](O)[C@@H](O)[C@H](O[C@H]4[C@H](OC(=O)[C@]56CCC(C)(C)C[C@H]5C5=CCC7[C@@]8(C)C[C@H](O)[C@H](O[C@@H]9O[C@@H](C)[C@H](O)[C@@H](O)[C@H]9O)[C@@](C)(CO)C8CC[C@@]7(C)[C@]5(C)C[C@H]6O)O[C@H](C)[C@H](O)[C@@H]4O)O[C@H]3C)OC[C@H]2O)[C@H](O)[C@H](O)[C@H]1O (stereo not given in full)
inactive: outcome [1] inactive [at 9.52 µM] | activity change, negative = inhibition [2] 0.486% [at 9.73 µM] | outcome [3] inactive [at 11.6 µM] | activity change, negative = thiol reactive [4] 292% [at 11.5 µM] | activity, negative = inhibition [5] 4.95% [at 11.6 µM]
